Screening results (PubChem BioAssay)
Hits are enriched below; roughly 3% of the tested compounds scored in any of these assays.
GCN5L2 inh: inhibitors of human GCN5L2 histone acetyltransferase; Q92830; GCN5L2 HAT assay, ThioGlo1 CoA-SH fluorescence; Potency, µM (titrated, usually from 58.9 µM), for inactives: at the highest dose activity change, negative = inhibition, usual class: inhibitors; 390,000 compounds, 0.21% hits
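Free CoA generated was detected with ThioGlo1 (50uM) fluorescence at Ex340nm/Em540nm, read immediately and after 20 min at room temperature. Enzyme, 20 nM in HEPES pH 7.5 buffer, saw compounds 15 min before adding 75uM H3(1-25) peptide and 70uM acetyl-CoA.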
VDR inh: inhibitors of human vitamin D receptor | AID 504847 | P11473 | Potency, µM, without a hit: max response, negative = inhibition, hits mostly inhibitors | VDR-SRC2-3 peptide fluorescence polarization, 2 h | 400,000 compounds, 0.93% hits
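VDR–SRC2-3 interaction, FP format. Cmpds 23 nl via pintool, brief spin, 2 h ambient incubation.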
12-LOX inh: inhibitors of human 12S-lipoxygenase ALOX12. P18054. Potency, µM (highest dose often 108 µM), without a hit: at the top dose activity change, negative = inhibition, hits mostly inhibitors. purified 12hLO, xylenol orange hydroperoxide absorbance. 580,000 compounds, 1.1% hits
Target sequence (P18054 whole entry, looked up): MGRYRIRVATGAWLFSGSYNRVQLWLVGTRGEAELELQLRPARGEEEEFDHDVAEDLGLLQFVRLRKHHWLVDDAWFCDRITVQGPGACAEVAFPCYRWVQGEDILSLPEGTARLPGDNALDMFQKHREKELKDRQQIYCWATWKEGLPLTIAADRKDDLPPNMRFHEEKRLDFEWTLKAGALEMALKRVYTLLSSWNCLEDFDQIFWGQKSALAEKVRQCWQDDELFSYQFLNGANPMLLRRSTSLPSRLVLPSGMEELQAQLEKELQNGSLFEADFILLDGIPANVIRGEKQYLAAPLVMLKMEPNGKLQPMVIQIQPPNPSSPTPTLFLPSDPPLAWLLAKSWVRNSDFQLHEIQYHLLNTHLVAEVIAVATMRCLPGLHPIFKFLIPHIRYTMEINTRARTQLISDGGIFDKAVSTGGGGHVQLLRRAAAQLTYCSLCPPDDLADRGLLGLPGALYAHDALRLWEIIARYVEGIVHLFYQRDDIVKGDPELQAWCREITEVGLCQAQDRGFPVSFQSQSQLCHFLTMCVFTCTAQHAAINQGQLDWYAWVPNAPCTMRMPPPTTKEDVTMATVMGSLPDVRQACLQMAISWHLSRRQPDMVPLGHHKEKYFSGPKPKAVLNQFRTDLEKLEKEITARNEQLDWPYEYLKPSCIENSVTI
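Hydroperoxide product was detected by ferrous iron/xylenol orange as the 573 to 405 nm absorbance ratio. Arachidonic acid at 40 uM (final) was turned over for 30 min at room temperature by 150 nM human 12hLO, pH 7.0 Hepes buffer, after 15 min compound preincubation.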
PLK1 PBD block: inhibitors of human PLK1 polo-box domain binding. P53350. Plk1 PBD binding of FITC phosphopeptide, fluorescence polarization. Potency, µM, inactives show max response, negative = inhibition, hits mostly inhibitors. 360,000 compounds, 2.8% hits. AID 720504; further: series mostly up to about 57 µM; nearly all actives have a fitted effect of over 65% in size
* marks the source's active call; other numbers are inactive results; ! = repeats disagree; [ ] = dose if it differs, or a comment. The call rests on the fitted dose curve; in most records, active means well fitted curve in the direction sought with a large enough effect; inconclusive means small, poorly fitted or top-dose-only effect, or another doubt; inactive means no such curve, though single readings can be large; an effect the other way counts as inactive or inconclusive. On the % scale 0 is the no-effect control and ±100 the full control effect; potency means the concentration at half of the fitted maximal effect.

For Cc1ccccc1COC(=O)CSc1cnc2ccccc2n1 the results were 12-LOX inh 40%.
`O=C(c1ccc(F)cc1)C(CN1CCOCC1)c1ccccc1` (stereo unspecified) gave GCN5L2 inh -4%, VDR inh 50µM*, 12-LOX inh -21% and PLK1 PBD block -14%.
Screening COc1ccc(-c2noc(Nc3cc(OC)cc(OC)c3)n2)cc1 returned 12-LOX inh 18µM*.
Screening Cc1cccc(OC(C)C(=O)NN)c1 (stereo unspecified) returned 12-LOX inh 8%.
CNC(C)c1cccs1 (stereo unspecified) was read as 12-LOX inh -22%.
CCC1(N2CCN(S(=O)(=O)c3ccc4c(c3)CCCC4)CC2)CCN(C(=O)NC)C1 (stereo unspecified) was read as 12-LOX inh 32µM*.
For COCCC1(NC(=O)c2ccccc2)CCN(Cc2cn[nH]c2-c2cccs2)CC1 the results were 12-LOX inh 19%.
Cc1cc(NS(=O)(=O)c2ccc(NC(=S)NC(=O)c3cccnc3)cc2)no1 was read as GCN5L2 inh 17%, VDR inh 0%, 12-LOX inh inconclusive and PLK1 PBD block -14%.
For COc1ccc(-n2c(=O)c(CCc3ccccc3)nc3cnc(N4CCNCC4)nc32)cc1 the results were GCN5L2 inh -20%, VDR inh -14% and 12-LOX inh -24%.
COc1cc(-c2[nH]nc3c2C(c2ccco2)C(C#N)=C(N)O3)cc(OC)c1OC (stereo unspecified) was read as GCN5L2 inh -2%, VDR inh -3%, 12-LOX inh inconclusive and PLK1 PBD block 30µM*.
`COC(=O)c1ccc(C(=O)NCC2CCCCC2)cc1` gave 12-LOX inh -3%.
CC(C)(C)Cc1nnc(NC(=O)Cc2ccc([N+](=O)[O-])cc2)s1 was read as GCN5L2 inh -3%, VDR inh inconclusive, 12-LOX inh inconclusive and PLK1 PBD block 5.3µM*.
Screening CC(C1CC1)N(Cc1ccccc1)S(=O)(=O)c1ccccc1Cl (stereo unspecified) returned 12-LOX inh -9%.
`CSc1ccc(-c2sc(Nc3ccccc3)n[n+]2-c2ccc(F)cc2)cc1` gave GCN5L2 inh -1%, VDR inh -16% and PLK1 PBD block 30µM*.
For COc1ccccc1-c1nnc(SCc2csc(Nc3ccc(C)cc3)n2)o1 the results were 12-LOX inh 40µM*.
COC(=O)c1ccc(CN(C)C(=O)c2ccc(Cl)c(S(=O)(=O)NC3CC3)c2)cc1 was read as 12-LOX inh 19%.
For Clc1ccccc1OCCCn1ccnc1 the results were GCN5L2 inh -3%, VDR inh 0%, 12-LOX inh 0.35µM* and PLK1 PBD block 4%.
Screening c1ccc(CNc2nc(-c3ccoc3)nc3ccccc23)cc1 returned GCN5L2 inh -20%, VDR inh 32µM* and 12-LOX inh 16µM*.
For O=C(O)COc1ccc2ccccc2c1 the results were GCN5L2 inh -3% and VDR inh 4%.
For O=C(O)CN1C(=O)/C(=C\c2cccc(OCc3ccc(F)cc3)c2)SC1=S the results were GCN5L2 inh -8%, VDR inh 45µM*, 12-LOX inh 50µM* and PLK1 PBD block 27µM*.
For C=C1C(=O)O[C@@H]2[C@H]3O[C@]3(C)CC/C=C(\C)CC[C@@H]12 the results were GCN5L2 inh -3%, VDR inh 22µM*!, 12-LOX inh 3% and PLK1 PBD block -1%.
Screening O=C(Cn1nnc2ccccc2c1=O)NCc1ccco1 returned GCN5L2 inh -9%, VDR inh 9%, 12-LOX inh inconclusive and PLK1 PBD block -5%.
Screening COc1cccc(C(=O)N2CCC3(CC2)NC(=O)N(c2ccccc2)N3)c1 returned 12-LOX inh 6.3µM*.
For COc1cccc(F)c1-c1nc(C)c(C(=O)Nc2ccc(NC(C)=O)cc2)s1 the results were 12-LOX inh 0%.
Screening CCCCn1cnc2c1c(=O)n(CC(=O)Nc1cc(F)ccc1C)c(=O)n2CCCC returned 12-LOX inh 2%.
`CCOc1ccccc1NC(=O)c1nn(C)c(=O)c2ccccc12` gave 12-LOX inh -11%.
CCC(=O)N1Cc2ccccc2CC2(CCN(CCc3ccc(C)cc3)CC2)C1 was read as 12-LOX inh 35µM*.
Screening Cn1nc(CC(=O)N2CCC(C(=O)N3CCCCCC3)CC2)c2ccccc2c1=O returned 12-LOX inh -15%.
For c1ccc(CNc2nc(N3CCOCC3)nc(N3CCOCC3)n2)cc1 the results were GCN5L2 inh -4%, VDR inh 7%, 12-LOX inh 1% and PLK1 PBD block -6%.
For CN(C)CCCN1c2ccc([N+](=O)[O-])cc2CCc2cc([N+](=O)[O-])ccc21 the results were VDR inh inconclusive and 12-LOX inh 32µM*.
`O=C(O)c1cccc(Cn2c(Cl)c(/C=N/NC(=O)c3ccccc3)sc2=O)c1` gave GCN5L2 inh -17%, VDR inh -7%, 12-LOX inh 19% and PLK1 PBD block -6%.
For Nc1cc(S(=O)(=O)Nc2cc(Cl)ccc2Cl)ccc1N1CCCC1 the results were GCN5L2 inh -7%, VDR inh -6%, 12-LOX inh -30% and PLK1 PBD block 30µM*.
CCNc1nc(-c2ccc3c(c2)CCC(=O)N3)cs1 was read as 12-LOX inh 20µM*.
Screening CC(C)(C)C(=O)Nc1nc2c(s1)CN(Cc1ccccc1)CC2 returned GCN5L2 inh -11%, VDR inh 7%, 12-LOX inh -12% and PLK1 PBD block -15%.
For CC(C)CC(=O)N1CCN(c2ccc([N+](=O)[O-])c(NCc3ccccc3)c2)CC1 the results were VDR inh -21%, 12-LOX inh inconclusive and PLK1 PBD block 21µM*.
COc1ccccc1Cn1c(=S)[nH]c2cc(C(=O)N3CCCC3)ccc2c1=O was read as GCN5L2 inh -24%, VDR inh -15%, 12-LOX inh 45µM* and PLK1 PBD block -1%.
`CCC(C)Sc1ccc(-c2nc3cnccn3c2NC2CCCCC2)cc1` (stereo unspecified) gave GCN5L2 inh 28µM*, VDR inh -12%, 12-LOX inh inconclusive and PLK1 PBD block 0%.
For COc1ccc(/C=N/n2cnn(Cc3ccccc3Cl)c2=S)cc1 the results were GCN5L2 inh -13%, VDR inh inconclusive, 12-LOX inh -17% and PLK1 PBD block 27µM*.
